Screening results as filed in PubChem.
KCNH2 3.1 block – KCNH2 3.1 (human) potassium channel inhibition. U2OS KCNH2 3.1, thallium flux FluxOr; active compounds read low. hit rate 0.95% among 340,000. activity change, % (tested at about 1.8 µM). AID 720553;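 active = maximum activity change below -70%; inconclusive = maximum activity change from -70% to -50%; inactive = maximum activity change above -50%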;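 note: thallium influx rate constant from kinetic fluorescence after stimulation buffer; % is set by controls: 0 for no effect and ±100 for the full control effect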
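Kinetic fluorescence (2 min after stimulation buffer) measures Tl+ influx through KCNH2 3.1 expressed by viral transduction in U2OS cells; the rate constant is normalized against DMSO controls serving as positive and negative references.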
KB-V1 MDR tox – KB-V1 MDR subline cytotoxicity. KB-V1 MDR cells viability, CellTiter-Glo, 72 h. Potency, µM (doses to about 46.1 µM), most hits filed as cytotoxic. hit rate 3.4% among 400,000. AID 1347076; note: potency is the fitted concentration of half-maximal effect; % is set by controls: 0 for no effect and ±100 for the full control effect; nearly all actives have a fitted effect of over 60% in size
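KB-V1 MDR subline cells in DMEM (phenol-red free, 10% FBS) exposed to compounds in qHTS concentration series for 72 h at 37 degrees C. Viability read by CellTiter-Glo luminescence; concentration-effect curves fitted after normalization and correction.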
MCF10A rereplic – DNA re-replication induction in MCF 10a cells; AID 624296; MCF 10A DNA re-replication, Hoechst nuclear intensity, 48 h; Potency, µM (titrated, usually from 46.1 µM), for the others: at the highest dose activity, positive = re-replication, most hits filed as activators; hit rate 2.9% among 350,000; note: potency is the fitted concentration of half-maximal effect; % of control where 0% means no effect; nearly all actives have a fitted effect of over 50% in size
SW480 rerep – induces DNA re-replication in SW480 colon adenocarcinoma cells; SW480 DNA re-replication, Hoechst DNA content imaging, 48 h; hit rate 1.8% among 340,000; Potency, µM (highest dose often 46.1 µM), for inactives: at the highest dose re-replication activation, actives largely listed as activators; AID 624297; note: potency is the fitted concentration of half-maximal effect; % of control where 0% means no effect; nearly all actives have a fitted effect of over 55% in size
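DNA re-replication was detected as more nuclei of elevated Hoechst intensity after 48 hr exposure to compound (23 nL pinned per well of 250 cells).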
hERG WT inh – KCNH2 (human, wildtype) channel inhibition. Q12809. U2OS, BacMam KCNH2, thallium flux FluxOr; active compounds read low. activity change, % at 1.84 µM. hit rate 0.37% among 340,000. AID 720551;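 active = maximum activity change below -70%; inconclusive = maximum activity change between -70% and -50%; inactive = maximum activity change above -50%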; note: % is set by controls: 0 for no effect and ±100 for the full control effect
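U2OS cells were transduced with wild-type KCNH2 virus (2.03 x 10^8 / mL) for 4 h at room temperature, then cultured overnight at 37 C. Thallium flux was read with FluxOr dye. Rate constants were normalized to DMSO controls.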
KB-3-1 tox – kills parental KB-3-1 adenocarcinoma cells. KB-3-1 viability, CellTiter-Glo ATP luminescence, 72 h. Potency, µM (top dose mostly 46.1 µM), usual class: cytotoxic. hit rate 1.4% among 400,000; note: potency is the fitted concentration of half-maximal effect; % is set by controls: 0 for no effect and ±100 for the full control effect; nearly all actives have a fitted effect of over 60% in size
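Using CellTiter-Glo luminescence, growth of non-resistant KB-3-1 adenocarcinoma cells is assessed 72 h after pin-tool compound addition at 37 °C. Normalized responses across the concentration series yield fitted curves.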
Active calls of the source: *; i = inactive; u = inconclusive; x = no result shown; [ ] = another dose, or the depositor's remark. Compounds with a hit are over-represented: about 7.6% of the library has one in this group of screens. Unless noted, calls come from the whole dose curve; as a rule, active = well fitted curve in the direction sought with a large enough effect; inconclusive = small, poorly fitted or top-dose-only effect, or another doubt; inactive = no such curve, though single readings can be large; an effect the other way counts as inactive or inconclusive.

SMILES	KCNH2 3.1 block	KB-V1 MDR tox	MCF10A rereplic	SW480 rerep	hERG WT inh	KB-3-1 tox
Cc1ccc(N=Nc2c(N)nn(-c3ccccc3)c2N)cc1	-3	6.5µM*	15µM*	13µM*	-8	u
CCNC(=S)N1CCN(c2ccc([N+](=O)[O-])cc2)CC1	5	i	3%	-6%	-1	i
COc1ccc(-c2cc(=O)oc3c(C)c(O)ccc23)cc1	-2	i	u	-7%	-3	i
O=C(NCCS(=O)(=O)N1CCN(c2cccc(Cl)c2)CC1)c1ccc2c(c1)OCO2	-4	u	11%	1%	4	i
Cc1cccc(N(C)S(=O)(=O)c2c(C(=O)N3CCCCCC3)c(C)n(C)c2C)c1	x	i	x	x	x	i
O=c1c(-c2ccc([N+](=O)[O-])cc2)coc2c(O)c(O)ccc12	-41	u	7%	13µM*	-1	i
COc1cc(/C=N/N(c2ccccc2)c2ccccc2)ccc1O	-8	i	u	u	-1	u
O=C(C1CC(=O)N(C2CCCC2)C1)N1CCN(c2ccccc2F)CC1 (stereo not given)	3	i	1%	-10%	0	i
CC1=NN(c2ccc([N+](=O)[O-])cc2)C(=O)/C1=C\N(C)C	17	10µM*	-1%	-8%	20	u
Oc1ccccc1/C=N/NC(=S)NC1CC2C=CC1C2 (stereo not given)	7	i	10µM*	26%	1	u
CCC(C)NC(=O)c1cc(-c2cccs2)nc2ccccc12 (stereo not given)	-6	i	16%	-5%	2	i
Cn1cccc1CNC(=S)Nc1ccccc1F	-22	i	6%	5%	9	i
CCCCn1c(N)c(N(CCOC)C(=O)CCCc2nc3ccccc3c(=O)[nH]2)c(=O)[nH]c1=O	22	i	9%	23µM*	-7	u
CN1CCN(C(=O)c2cnn(-c3ccccc3)c2NC(=O)c2ccccc2Br)CC1	-3	i	-3%	5%	-8	i
CC(C)Cn1nc(C(=O)Nc2cccc(S(=O)(=O)N3CCCC3)c2)c2ccccc2c1=O	18	4.6µM*	17%	7%	2	i
N/C(=N\N=C\c1ccnc2ccccc12)SC1CC(=O)N(c2ccc(Br)cc2)C1=O (stereo not given)	3	i	7.3µM*	0%	4	i
COc1ccc(/C=N/n2c(SC)nnc2-c2ccccc2)cc1C	2	18µM*	18µM*	7.3µM*	5	u
CC1(C)C(=O)Nc2ccccc2N1C(=O)COc1cc(Cl)ccc1Cl	24	i	-1%	-7%	5	i
Cc1c(CNC2CCC(C)CC2)c(C(=O)O)c(C)n1Cc1ccc(Cl)cc1 (stereo not given)	x	i	x	x	x	i
CC(=O)N1CCc2c(sc3c2c(=O)n(-c2ccccc2C)c(=O)n3CC(=O)c2ccccc2)C1	x	i	x	x	x	i
COc1ccccc1N1CCN(C(=O)C(NS(=O)(=O)c2cccs2)c2ccccc2)CC1 (stereo not given)	-27	4.6µM*	-4%	-6%	7	i
O=C(c1cnn2c(C(F)F)cc(C3CC3)nc12)N1CCc2ccccc2C1	-21	i	u	13%	0	i
CC/C=C/C(=O)N1CC2(CC(c3cccc(NC(=O)COc4ccc(Cl)cc4)c3)=NO2)C[C@H]1C(N)=O (stereo not given in full)	-71*	i	u	2%[9.22 µM]	-42	i
CC(=O)c1ccc(Nc2nc(C(N)Cc3ccc(C(F)(F)F)cc3)cs2)cc1 (stereo not given)	x	12µM*	x	x	x	u
CCC(C)c1ccccc1NC(=O)c1cc(C)no1 (stereo not given)	4	u	13%	2%	-3	u
CCCCCCCn1ccc(=N)cc1	8	i	u	u	-4	4.6µM*
CCCCN(CCCC)S(=O)(=O)c1ccc(NC(=O)c2ccc([N+](=O)[O-])cc2Cl)cc1	-8	16µM*	-2%	0%	-5	u
